Data taken from PubChem BioAssay AID2391 (Southern Research Specialized Biocontainment Screening …, 2010).
Out of some 310,000 compounds screened, about 410 (0.13%) were called active. Roughly 2% stayed inconclusive and do not appear here. No rule for the calls is given here. A selection follows. Results with a measured potency or affinity are listed apart.

Assay: inhibition of RSV-induced cytopathic effect – HEp-2 cells, primary 10 µM value included (AID 2391)
Details: at 10 µM, hits give high values

CPE inhibition, inactive:
Cc1ccc(S(=O)(=O)N2CCN(c3ccc([N+](=O)[O-])c(Sc4nncn4C)c3)CC2)cc1 2%, Cn1cnnc1Sc1cc(N2CCN(S(=O)(=O)c3ccccc3)CC2)ccc1[N+](=O)[O-] 2.72%, Cc1ccc(C(=O)COC(=O)c2ccncc2)cc1[N+](=O)[O-] 1.18%, CCCCCCCN1C/C=C\C(c2ccc(OC)cc2)N(Cc2ccc(F)cc2)C(=O)[C@H]1Cc1ccccc1 (stereo partly drawn) 0.33%, CCN(CC(=O)NCc1ccccn1)S(=O)(=O)c1cc(Cl)ccc1Cl -1.64%, Cc1ccc2[nH]c3c(=O)[nH]ncc3c2c1 -1.42%, CCNC(=O)C1CN(S(=O)(=O)c2ccccc2)CCN1S(=O)(=O)c1ccccc1 (stereo not drawn) -2.71%, CC(C)(C)NC(=O)C1CN(S(=O)(=O)c2ccccc2)CCN1S(=O)(=O)c1ccccc1 (stereo not drawn) 0.62%, CCCCn1c(N)c(N(CC(C)C)C(=O)c2c(CC)noc2C)c(=O)[nH]c1=O -1.37%, Cc1cc(C(=O)COC(=O)c2ccc[nH]c2=O)c(C)n1-c1ccc(F)cc1 2.01%, C/C(N)=C(/C#N)C(=O)COC(=O)c1ccccc1O 1.5%, C/C(N)=C(/C#N)C(=O)COC(=O)c1cccc2ccccc12 4.13%, C/C(N)=C(/C#N)C(=O)COC(=O)c1cc2c(s1)CCC(C)C2 (stereo not drawn) 5.48%, Cc1cc(C(=O)OCC(N)=O)c(C)n1-c1ccccc1 -3.46%, C/C(N)=C(/C#N)C(=O)COC(=O)c1ccccc1Oc1ccccc1 2.44%, C/C(N)=C(/C#N)C(=O)COC(=O)C(c1ccccc1)c1ccccc1 0.91%, CNC(=O)COC(=O)c1cc2c(s1)CCCC2 1.88%, [O-]/[N+](=C/c1ccco1)c1ccccc1 2.24%, COc1cccc(NC(=O)c2ccccc2C(F)(F)F)c1 1.62%, O=C(c1ccc(Cl)c(S(=O)(=O)N2CCOCC2)c1)N1CCOCC1 -0.1%, CCCCOC(=O)c1ccc(NC(=O)c2ccc(F)cc2F)cc1 3.03%, CCOC(=O)c1sc(NC(=O)Cc2ccc(F)cc2)nc1C 17.9%, NC(=O)CCN1CCN(Cc2nc(C(c3ccccc3)c3ccccc3)no2)CC1 -0.36%, O=S(=O)(Nc1nc2ccccc2s1)c1cnc(Cl)c(Br)c1 0.69%, Cc1ccc(Cn2nnc3c(=O)[nH]c(C4CCCN(S(=O)(=O)c5ccccc5F)C4)nc32)cc1 (stereo not drawn) 4.65%, Cc1ccc(Cn2nnc3c(=O)[nH]c(C4CCCN(S(=O)(=O)c5ccccc5)C4)nc32)cc1 (stereo not drawn) 13%, COC(=O)c1ccccc1S(=O)(=O)N1CCCC(c2nc3c(nnn3Cc3ccc(C)cc3)c(=O)[nH]2)C1 (stereo not drawn) 10.4%, O=c1[nH]c(C2CCCN(S(=O)(=O)c3ccccc3)C2)nc2c1nnn2Cc1ccc2c(c1)OCCO2 (stereo not drawn) 60.4%, O=c1[nH]c(C2CCCN(S(=O)(=O)c3ccccc3)C2)nc2c1nnn2Cc1ccccc1F (stereo not drawn) 3.4%, Cc1ccc(Cn2nnc3c(=O)[nH]c(C4CCCN(S(=O)(=O)c5ccc(F)cc5)C4)nc32)cc1 (stereo not drawn) 5.93%, O=c1[nH]c(C2CCCN(S(=O)(=O)c3ccccc3)C2)nc2c1nnn2Cc1cccc(Cl)c1 (stereo not drawn) 43%, COC(=O)c1ccc(Cn2nnc3c(=O)[nH]c(C4CCCN(S(=O)(=O)c5ccccc5Cl)C4)nc32)cc1 (stereo not drawn) 2.61%, CN1CCN(/C(=N\O)c2nonc2N)CC1 -0.46%, Cc1ccc(-c2[nH]c3cc(C(=O)NCCCn4ccnc4)ccc3c(=O)c2O)cc1 1.07%, O=C(CCN1C(=O)S/C(=C\C=C\c2ccccc2)C1=O)Nc1ccc(O)cc1 -1.82%, CCOC(=O)CC(NC(=O)C(CC)c1ccccc1)c1ccccc1Cl (stereo not drawn) 3.39%, COc1ccc(N2CCN(S(=O)(=O)c3ccc(OC)c(C(=O)N4CCOCC4)c3)CC2)cc1 0.25%, COc1ccccc1C(=O)C1CCCN(C(=O)c2ccccn2)C1 (stereo not drawn) 2.51%, Cc1ccc(CN(C)C(=O)COC(=O)CSc2ccc(C(N)=O)cc2[N+](=O)[O-])cc1 -0.57%, COC(=O)c1ccc(NC(=O)c2ccccc2-c2ccccc2C(=O)O)cc1 0.77%, CCCCCCC(=O)Nc1c2c(nc3ccccc13)N(C)CC2 0.9%, O=C(Nc1ccc(F)cc1F)N1CCCC(c2nc(-c3ccc(F)cc3)no2)C1 (stereo not drawn) 14.7%, O=C(Nc1cccc(Cl)c1)Nc1nnc(CC2=CCCCC2)s1 5.11%, CCOc1ccc(S(=O)(=O)N(C)CC(=O)NCc2ccccn2)cc1Cl 1.39%, COCCN1C(=O)C(CC(=O)Nc2ccc(C(C)=O)cc2)SC1=Nc1ccccc1 (stereo not drawn) 2.47%, COCCN1C(=O)C(CC(=O)Nc2ccc(C(=O)O)cc2)SC1=Nc1ccccc1 (stereo not drawn) 1.29%, COc1ccc(OCc2n[nH]c(=S)n2Cc2ccco2)cc1 2.67%, Cc1ccc(C2C3=C(CCCC3=O)N=C3c4ccccc4C(=O)C32)cc1 (stereo not drawn) 11.5%, O=C1CCCC2=C1C(c1ccc(Cl)cc1)C1C(=O)c3ccccc3C1=N2 (stereo not drawn) 58.3%, CCOc1nc(Nc2ccc(OC)cc2)nc(N2CCOCC2)n1 2.38%, COc1ccc(C(=O)/C=C/NCc2ccc(F)cc2)cc1OC 4.99%, Cc1ccc(C)c(S(=O)(=O)N2CCCOC2CNC(=O)C(=O)NCc2cccs2)c1 (stereo not drawn) 1.48%, CCN(CC)c1ccc(CN(C(=O)c2cccs2)C2CCS(=O)(=O)C2)cc1 (stereo not drawn) 1.38%, COc1ccc(NC(=O)Nc2cc3oc4ccccc4c3cc2OC)cc1 9.45%, COc1cc2c(cc1NC(=O)Nc1ccc(C)cc1)oc1ccccc12 33%, CCS(=O)(=O)Nc1ccc(C2=NN(S(=O)(=O)CC)C(c3cccs3)C2)cc1 (stereo not drawn) 2.5%, Cc1ccc(CS(=O)Cc2ccc(C(=O)NCC(C)c3ccccc3)o2)cc1 (stereo not drawn) 1.69%, COCCCNC(=O)CN(c1cc(Cl)ccc1OC)S(C)(=O)=O 0.7%, O=C(O)c1ccc(-c2nc(-c3ccccc3Cl)cs2)cc1 15.1%, C=CCNC(=O)c1ccc(-c2nc(-c3ccc(Cl)cc3Cl)cs2)cc1 3.05%, CCOc1ccc(C(C(=O)NC2CCCC2)N(CCOC)C(=O)CNC(=O)c2ccco2)cc1 (stereo not drawn) 0.14%, CCN(c1ccccc1)S(=O)(=O)c1ccc(Cl)c(NC(=O)CSc2nncn2C)c1 4.02%, CCN(c1ccccc1)S(=O)(=O)c1ccc(Cl)c(NC(=O)CSc2nncs2)c1 14.1%, CCN(c1ccccc1)S(=O)(=O)c1ccc(OC)c(NC(=O)Cc2ccc(F)cc2)c1 13.4%, Nc1nc(SCC(=O)Nc2cc(S(=O)(=O)N3CCOCC3)ccc2Cl)n[nH]1 0.46%, CCN(c1ccccc1)S(=O)(=O)c1ccc(OC)c(NC(=O)Cc2ccc(OC)c(OC)c2)c1 8.13%, CS(=O)(=O)c1ccc(Cl)c(NC(=O)CSc2n[nH]c(N)n2)c1 -0.18%, CCN(c1ccccc1)S(=O)(=O)c1ccc(Cl)c(NC(=O)CSc2nnc(C)s2)c1 17.6%, CCC(C)NCC(=O)Nc1cc(S(=O)(=O)N(CC)c2ccccc2)ccc1Cl (stereo not drawn) 10.6%, CCC(=O)NC(=S)Nc1ccc2oc(-c3ccc(OC)cc3)nc2c1 -0.44%, Cc1[nH]c2c(Cl)cccc2c(=O)c1CN1CCCCCC1 -1.59%, CC(=O)c1ccc(C(=O)NC2CCCN(Cc3ccccc3F)C2)cc1 (stereo not drawn) -0.91%, Cc1nc(N)nc(N/N=C/c2c(F)cccc2Cl)n1 0.02%, O=C1CS/C(=N/N=C\c2ccn[nH]2)N1 6.91%, Cc1c(C(=O)O)cccc1-c1ccc(/C=N/n2cnnc2)o1 0.79%, COc1ccc(C(=O)OCC(=O)N(C)C2CCS(=O)(=O)C2)cc1Br (stereo not drawn) 1.57%, CCOC(=O)c1c(CC(C)C)csc1NC(=O)COC(=O)c1cc(OC)c(OC)cc1[N+](=O)[O-] 3.28%, C[C@@H]1NS(=O)(=O)[C@H]2C[C@@H]3C=C[C@]2(O3)[C@H]1OC(=O)Nc1ccc(C(F)(F)F)cc1[N+](=O)[O-] 0.31%, Cc1cc(C(=O)O[C@H]2[C@H](Cc3ccccc3)NS(=O)(=O)[C@H]3C[C@@H]4C=C[C@]23O4)ccc1[N+](=O)[O-] 1.3%, CCN(Cc1ccccc1)C(=O)Cc1c[nH]c2ccccc12 4.41%, Cc1ccc(-c2ccc(/C=N/NC(=S)Nc3ccccc3)o2)cc1[N+](=O)[O-] 17.4%, O=[N+]([O-])c1ccc(-c2ccc(/C=N/O)o2)cc1 11.6%, CC(=O)Nc1ccc(NC(=O)CSc2ccc(-c3ccc4c(c3)OCO4)nn2)cc1 3.37%, CCOC(=O)C1CCCN(c2c(Nc3ccc(C)c(C)c3)c(=O)c2=O)C1 (stereo not drawn) 1%, COc1cccc(OCCCN2CCN(S(=O)(=O)c3ccc(NC(C)=O)cc3)CC2)c1 3.71%, CCc1c(C(=O)Nc2cc(C)cc(C)c2)[nH]c(C)c1C(C)=O 2.64%, COc1ccc(C(CNC(=O)COc2ccccc2)N2CCCCC2)cc1 (stereo not drawn) 0.71%, COc1ccc(C(CNC(=O)Cc2ccccc2)N2CCCCC2)cc1 (stereo not drawn) -0.35%
